A selection: hits, their analogues and other compounds. The true share with any hit is near 1.2%.
Shn3 inh set2: reduction of Shn3 3'UTR firefly luciferase signal, primary screen, Schnurri-3 inhibitor project, cell-based, Clone20 osteoblasts, set 2; Clone20 osteoblast Shn3 3'UTR firefly luciferase, 24 h; inhibition, % at 12.5 µM; actives 0.52% (n = 360,000);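 active means mean inhibition of at least 75% with every replicate also reaching 75%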;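 further: 0% = median of neutral control wells and 100% = pilot-screen positive control compound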
SRC1 inh: SRC1 coactivator transcriptional activity inhibitors, primary screen, cell-based, luminescence; Nuclear receptor coactivator 1 (Homo sapiens), Q15788; HEK293 GAL4-SRC1 luciferase reporter; inhibition, % at 3.6 µM; actives 0.12% (n = 360,000); AID 588354, 2011;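 active means inhibition above the campaign mean plus 3 SD, with each screening campaign given its own cutoff, cut at about 60% in these data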;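 further: 0% = DMSO treated cells and 100% = gossypol at 36 µM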
SRC2 inh: inhibition of GAL4-SRC2 driven luciferase reporter, primary screen, SRC2 inhibitor project, cell-based, luminescence | actives 0.17% (n = 370,000) | Nuclear receptor coactivator 2 (Homo sapiens), Q15596 | inhibition, % at 9 µM | HEK293 GAL4-SRC2 luciferase reporter | AID 651957, 2012;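 active means inhibition above the mean inhibition of all tested compounds plus 3 SD, set per campaign, cut at about 52% in these data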;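 further: 0% = DMSO treated cells and 100% = cells given Gossypol at 36 µM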
NCOA3 inh: SRC3 coactivator transcriptional activity inhibitors, primary screen, cell-based, luminescence; Nuclear receptor coactivator 3 (Homo sapiens), Q9Y6Q9; HEK293 GAL4-SRC3 luciferase reporter; inhibition, % at 3.6 µM; actives 0.17% (n = 360,000); AID 588352, 2011;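 active means inhibition above a per-campaign cutoff, the mean of all compounds plus 3 SD, cut at about 60% in these data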;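 further: 0% = DMSO-treated cells and 100% = gossypol-treated cells at 36 µM; higher means less SRC3-driven luciferase light from the GAL4 reporter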
Target sequence (Q9Y6Q9 whole entry, looked up, the tested form may be a part): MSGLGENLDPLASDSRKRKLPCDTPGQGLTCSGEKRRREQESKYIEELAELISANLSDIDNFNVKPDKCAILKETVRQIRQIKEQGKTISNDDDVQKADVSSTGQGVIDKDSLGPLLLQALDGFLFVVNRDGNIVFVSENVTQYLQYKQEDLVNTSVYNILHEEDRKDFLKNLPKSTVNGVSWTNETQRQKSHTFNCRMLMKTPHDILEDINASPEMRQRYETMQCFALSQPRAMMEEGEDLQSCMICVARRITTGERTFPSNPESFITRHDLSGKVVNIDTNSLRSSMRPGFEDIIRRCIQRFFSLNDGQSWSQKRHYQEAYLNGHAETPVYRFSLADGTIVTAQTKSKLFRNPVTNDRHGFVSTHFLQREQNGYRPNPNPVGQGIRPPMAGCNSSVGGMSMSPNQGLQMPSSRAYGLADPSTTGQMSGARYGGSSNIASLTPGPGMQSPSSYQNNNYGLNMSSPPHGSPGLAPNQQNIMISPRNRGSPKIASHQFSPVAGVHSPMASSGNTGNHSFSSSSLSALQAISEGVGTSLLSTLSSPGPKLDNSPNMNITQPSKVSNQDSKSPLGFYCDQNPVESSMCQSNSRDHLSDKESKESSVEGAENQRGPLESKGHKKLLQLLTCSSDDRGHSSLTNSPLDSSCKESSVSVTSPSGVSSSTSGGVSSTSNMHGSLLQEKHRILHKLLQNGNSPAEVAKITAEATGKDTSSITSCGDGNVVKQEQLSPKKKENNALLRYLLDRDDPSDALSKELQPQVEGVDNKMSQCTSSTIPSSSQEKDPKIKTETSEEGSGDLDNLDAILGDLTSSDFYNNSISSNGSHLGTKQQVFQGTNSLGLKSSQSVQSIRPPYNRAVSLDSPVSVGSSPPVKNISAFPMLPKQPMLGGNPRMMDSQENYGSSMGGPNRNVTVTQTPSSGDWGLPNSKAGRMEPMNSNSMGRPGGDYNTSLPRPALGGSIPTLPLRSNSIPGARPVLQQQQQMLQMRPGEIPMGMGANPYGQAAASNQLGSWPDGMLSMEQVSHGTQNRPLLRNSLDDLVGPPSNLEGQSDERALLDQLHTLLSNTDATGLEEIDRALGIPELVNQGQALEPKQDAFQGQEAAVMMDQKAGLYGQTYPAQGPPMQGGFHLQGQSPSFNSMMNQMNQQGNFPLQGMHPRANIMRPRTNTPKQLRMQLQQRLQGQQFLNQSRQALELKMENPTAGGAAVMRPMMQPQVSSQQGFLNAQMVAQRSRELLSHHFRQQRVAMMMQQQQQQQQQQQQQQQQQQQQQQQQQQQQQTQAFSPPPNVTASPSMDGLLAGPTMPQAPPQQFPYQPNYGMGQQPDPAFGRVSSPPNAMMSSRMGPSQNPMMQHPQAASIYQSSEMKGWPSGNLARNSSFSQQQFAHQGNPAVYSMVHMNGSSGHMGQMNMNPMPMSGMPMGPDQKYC
LMP1 NFkB inh: EBV LMP1-driven NF-kappaB luciferase reporter inhibitors, primary screen, cell-based, luminescence, single point | LMP1-induced NF-kappaB luciferase reporter cells | AID 504558, 2011 | actives 0.69% (n = 350,000) | inhibition, % at 12.5 µM; in the data active means inhibition above about 41%;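 further: 0% = neutral control wells and 100% = reference inhibitor control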
NR5A2 inv ag: LRH-1 (NR5A2) inverse agonists, primary screen, cell-based, luminescence, HEK293T, StAR-luciferase reporter | Nuclear receptor subfamily 5 group A member 2 (Homo sapiens), O00482 | LRH-1 transfected, 24 h | inhibition, % at 3.6 µM | actives 0.13% (n = 360,000) | AID 602396, 2012;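 active means inhibition above the mean inhibition of all tested compounds plus 3 SD, cut at about 73% in these data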;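 further: 0% = DMSO wells and 100% = reporter-only cells lacking LRH-1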
An asterisk follows results filed as active; nt = not tested or not shown.

SMILES	Shn3 inh set2	SRC1 inh	SRC2 inh	NCOA3 inh	LMP1 NFkB inh	NR5A2 inv ag
CC(C)c1ccc(OCC(=O)NNC(=O)c2cnccn2)cc1	-6	-18	-49	17	55*	-2
Cc1ccoc1C(=O)Nc1ccc(CC(=O)O)cc1	39	-18	83*	16	44*	0
Cc1cc(C(N)=O)c2ccccc2n1	-6	8	-2	17	-41	0
COc1cc(C(C)=O)ccc1OCC(O)CN1CCN(c2ccc(C)cc2C)CC1 (stereo unspecified)	5	-12	10	3	16	-10
COc1ccc(S(=O)(=O)NCc2ccco2)cc1C(=O)N1CCOCC1	-43	-8	18	-16	2	8
Cc1cc(O)c2c(c1O)C(=O)[C@]13C(=C2O)C(=O)[C@@H]2[C@@H](O)[C@H]1[C@@H]1[C@H](O)[C@H]3C(=O)C3=C(O)c4c(O)cc(C)c(O)c4C(=O)[C@]312	92*	72*	nt	75*	16	96*
Cc1ccsc1S(=O)(=O)n1c(CN2CCOCC2)nc2ccccc21	nt	nt	9	nt	nt	nt
CCOC(=O)[C@]12CCCC=C1N(Cc1ccc(OC)cc1)C(=O)[C@@H]2CC(=O)NCC12CC3CC(CC(C3)C1)C2	nt	nt	7	nt	nt	nt
CN(CCCOC(=O)c1cc2ccccc2o1)C1CN(Cc2cn(Cc3ccccc3C(F)(F)F)nn2)S(=O)(=O)C1 (stereo unspecified)	nt	nt	-13	nt	nt	nt
CC(C)CC(NC(=O)OCc1ccccc1)C(=O)NCC(=O)NCC(=O)OCc1ccccc1 (stereo unspecified)	nt	nt	-50	nt	nt	nt
CCCCCC1CC1C(=O)N/N=C/c1ccc(N(C)C)cc1 (stereo unspecified)	89*	-9	7	8	-14	-29
CCc1c(O)nc(SCC(=O)Nc2ccccc2)n(-c2ccccc2)c1=O	96*	-34	11	-12	-34	0
COc1cc(C=NN2CCN(C(c3ccccc3)c3ccccc3)CC2)cc(OC)c1OC(C)=O	nt	nt	12	nt	nt	nt
Nc1nc(Cl)nc2c1ncn2[C@H]1C[C@H](O)[C@@H](CO)O1	88*	3	-41	-30	7	18
CCOC(=O)c1ccc(N=Cc2cnc(N)nc2N)cc1	-21	-2	-8	2	-6	88*
c1ccc2c(c1)CCCC2C1=NCCN1 (stereo unspecified)	0	0	-8	-4	79*	-13
Cc1ccc(C(=O)NCCN(C)C)c(C)c1	8	-18	-17	22	6	-26
CCOC(=O)N1CCN(C(=O)C[C@H]2C[C@@]3(C(=O)OC)C(=C[C@H](C(C)C)O[C@@H]3C3CC3)N(Cc3ccc(Cl)cc3Cl)C2=O)CC1	nt	nt	24	nt	nt	nt
C/C(=N\NC(=O)c1ccccc1Cl)c1ccccn1	92*	-9	0	-8	14	-16
O=C(O)c1cccc2c1C(=O)c1ccccc1-2	-3	-18	1	14	-2	10
Cc1cccnc1CN1CCN(C(=O)c2cc(COc3ccc4ncccc4c3)on2)CC1	88*	-55	34	19	23	30
CC1C/C(=C/c2cccn2C)C(=O)/C(=C/c2cccn2C)C1 (stereo unspecified)	-22	-25	-12	-1	-8	3
Nc1ccc(-c2cc3ccccc3c(=O)o2)cc1	38	19	74*	26	37	-20
O=C(CCCN1C(=O)/C(=C/c2ccccc2Cl)SC1=S)Nc1cccnc1	19	-18	43	-5	58*	7
COC(=O)[C@]12C[C@H](CC(=O)NCc3ccc(C)o3)C(=O)N(Cc3cccc4ccccc34)C1=C[C@H](C(C)(C)C)O[C@@H]2C	nt	nt	-6	nt	nt	nt
SMILES	Shn3 inh set2	SRC1 inh	SRC2 inh	NCOA3 inh	LMP1 NFkB inh	NR5A2 inv ag
Cc1cccc(Cn2cc(COC(=O)Nc3ccc(F)cc3)nn2)c1	nt	nt	2	nt	nt	nt
CC(C)CC(=O)/C(=C\c1ccc(Cl)cc1Cl)n1cncn1	14	47	nt	71*	8	27
O=C(CSc1nnc(-c2ccccc2)n1-c1ccc(Cl)cc1)Nc1ccccc1-c1ccccc1	nt	nt	-8	nt	nt	nt
CC(C)CN1C(=O)N2CCc3ccccc3C2CS1(=O)=O (stereo unspecified)	nt	nt	-15	nt	nt	nt
O=C(OC(c1ccccc1)c1nccc2ccccc12)c1ccccc1 (stereo unspecified)	50	67*	61*	70*	4	76*
CC1CCc2nc(NC(=O)Cc3cccs3)sc2C1 (stereo unspecified)	-68	-103	-46	-77	-26	-180
CCCOC(c1ccccc1)(c1ccc(C(F)(F)F)cc1)C(Oc1nc(C)cc(C)n1)C(=O)O (stereo unspecified)	26	61*	-38	71*	43*	81*
O=c1c2c(nc3c(-c4ccc(Cl)cc4)c[nH]n13)CCCC2	40	7	15	27	53*	-18
CN1CCN(CC(=O)N2N=C(c3cccs3)CC2c2ccco2)CC1 (stereo unspecified)	-7	-26	-10	14	-11	21
O=[N+]([O-])c1ccc(N/N=C/c2sc(N3CCOCC3)nc2-c2ccccc2)c(S(=O)(=O)Nc2ccccc2Cl)c1	87*	-39	13	9	35	-12
CCCC[C@H]1C2CC(OC(=O)Nc3ccc(Cl)cc3)C(C2)[C@H]2CCCCN21 (stereo partly specified)	nt	nt	17	nt	nt	nt
NC(=S)NN=Cc1nccc2c(N)cccc12	86*	74*	-22	62*	76*	29
O=C(NC1CCCCN(Cc2cccc(Cl)c2)C1=O)c1ccc(-c2ccccc2)cc1 (stereo unspecified)	nt	nt	8	nt	nt	nt
C#CCNC(=O)C[C@@H]1C[C@@](CCC(=O)OCC)(C(=O)OCC)C2=CCCCN2C1=O	nt	nt	15	nt	nt	nt
CCOC(=O)[C@]12CCCCC/C=C\1N(Cc1ccc(OC)cc1)C(=O)[C@H]2CC(=O)N1CCCC1	nt	nt	6	nt	nt	nt
COc1ccc(C(=O)N(C)[C@H]2C[C@H]3c4[nH]c5c(-c6ccccc6)cccc5c4CCN3C(=O)[C@H]2[C@H](C)O)cc1	nt	nt	-3	nt	nt	nt
CC1(C)CC(NC(=O)C2CCN(S(=O)(=O)c3ccccc3C(F)(F)F)CC2)CC(C)(C)N1	-16	0	-5	0	3	-1
CCOC(=O)N1CCC(Nc2c(-c3ccc(C)c(C)c3)c(=O)c2=O)CC1	-4	-6	2	4	53*	-6
Nc1ccc(C(=O)N/N=C/c2sc(N3CCOCC3)nc2-c2ccccc2)cc1	-16	-14	-18	6	2	1
COc1ccc(/C=C2\CCC(C3CCCC3)C2=O)cc1 (stereo unspecified)	-20	-51	-62	-62	-32	-38
CC(=O)O[C@@H]1C[C@H]2C(C)(C)C(=O)C=C[C@]2(C)[C@H]2CC[C@@]3(C)[C@H](c4ccoc4)OC(=O)[C@H]4O[C@]43[C@@]21C	-4	24	52*	26	-20	31
CCOC(=O)[C@@]12CCCC3=C1N(CCC3)C(=O)[C@H]2CC(=O)N1CCCC1	nt	nt	5	nt	nt	nt

Screens from PubChem.
